Measurements as given in PubChem BioAssay (NCI).
The panel holds about 83,000 compounds, 20% with a hit somewhere; the sample as a whole holds those more often.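 Compound tested at a single concentration for 48 hours in 96-well plates; a percent growth value below 10 was scored as active.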 Values without a mark were called inactive. The source made the active and inactive calls.

How the values were obtained:
Assay in all cases: NCI-60 one-dose screen, 48 h (100 = growth as untreated, 0 = no growth, -100 = all killed)
Conditions in all cases: 10 µM unless noted
HCT-15 colon = system: HCT-15 colon
HT29 colon = system: HT29 colon
SNB-75 CNS = system: SNB-75 CNS
SNB-19 CNS = system: SNB-19 CNS
U251 CNS = system: U251 CNS
PC-3 prostate = system: PC-3 prostate
SK-MEL-5 melanoma = system: SK-MEL-5 melanoma
UACC-62 melanoma = system: UACC-62 melanoma
LOX IMVI melanoma = system: LOX IMVI melanoma
SK-MEL-28 melanoma = system: SK-MEL-28 melanoma
SK-MEL-2 melanoma = system: SK-MEL-2 melanoma
EKVX NSCLC = system: EKVX NSCLC
SN12C renal = system: SN12C renal
UO-31 renal = system: UO-31 renal
TK-10 renal = system: TK-10 renal
ACHN renal = system: ACHN renal
CAKI-1 renal = system: CAKI-1 renal
A498 renal = system: A498 renal
CCRF-CEM leukemia = system: CCRF-CEM leukemia
MOLT-4 leukemia = system: MOLT-4 leukemia

SMILES | growth (HCT-15 colon) | growth (HT29 colon) | growth (SNB-75 CNS) | growth (SNB-19 CNS) | growth (U251 CNS) | growth (PC-3 prostate) | growth (SK-MEL-5 melanoma) | growth (UACC-62 melanoma) | growth (LOX IMVI melanoma) | growth (SK-MEL-28 melanoma) | growth (SK-MEL-2 melanoma) | growth (EKVX NSCLC) | growth (SN12C renal) | growth (UO-31 renal) | growth (TK-10 renal) | growth (ACHN renal) | growth (CAKI-1 renal) | growth (A498 renal) | growth (CCRF-CEM leukemia) | growth (MOLT-4 leukemia)
COc1cc2c(c(OC)c1OC)-c1cc(I)c(O)cc1[C@@H](NC(C)=O)CC2 | 4.21% (active) | 10.8% | 28% | 14.1% | 7.36% (active) | 28.8% | -15.2% (active) | 17.8% | 24.4% | 76.7% | 53.4% | 60.2% | 38.6% | 25.3% | 66.9% | 27.9% | 30.7% | 49.2% | 30% | 33.7%
CC(C)CCNCC(C)(C)O | 99.1% | 103% | 90.3% | 109% | 104% | 98.6% | 113% | 111% | 101% | 122% | 107% | 106% | 110% | 92.3% | 104% | 107% | 99.1% | 105% | 116% | 110%
CCCCCn1sc(=O)n(Cc2ccc(CNC(=O)OCc3ccc4cccc(O)c4n3)cc2)c1=O | -20.5% (active) | -49.2% (active) | -4.62% (active) | 37% | 20.1% | 3.68% (active) | -44.7% (active) | -64.2% (active) | -91.5% (active) | -35% (active) | 39.3% | 28.7% | -79.7% (active) | -100% (active) | -54% (active) | -100% (active) | -74.9% (active) | 4.89% (active) | 7.05% (active) | 1.87% (active)
C[C@H]1[C@H](C)CC[C@]2(C(=O)N3CCN(C)CC3)CC[C@]3(C)C(=CC[C@@H]4[C@@]5(C)C/C(=C/c6ccco6)C(=O)C(C)(C)[C@@H]5CC[C@]43C)[C@H]12 | 32.5% [100 µM] | 26.3% [100 µM] | 62.3% [100 µM] | 47.7% [100 µM] | 17.4% [100 µM] | 29.9% [100 µM] | -46.8% [100 µM] (active) | 32.8% [100 µM] | -6.24% [100 µM] (active) | 35% [100 µM] | 42.1% [100 µM] | 42.3% [100 µM] | 28% [100 µM] | -97.5% [100 µM] (active) | 43.7% [100 µM] | 20.8% [100 µM] | 26.2% [100 µM] | 53.8% [100 µM] | 16.5% [100 µM] | 22.6% [100 µM]
CC1Cc2c(Cl)ncnc2N(C)c2ccc(O)cc21 (stereo not given) | 67.3% | 74.7% | 85% | 44.4% | 36% | 31.4% | -78.9% (active) | 33.8% | 11.9% | 27.8% | 27% | 51.3% | 82.6% | 22.5% | 94.5% | 84.9% | 89.2% | 94.1% | 82.5% | 67.6%
C=C(C)[C@@H]1CC[C@]2(C(N)=O)CC[C@]3(C)[C@H](CC[C@@H]4[C@@]5(C)C/C(=C/c6cccnc6)[C@H](O)C(C)(C)[C@@H]5CC[C@]43C)[C@@H]12 | 18.7% [100 µM] | -20.5% [100 µM] (active) | 47.1% [100 µM] | 39% [100 µM] | 24.6% [100 µM] | 21.1% [100 µM] | -78.1% [100 µM] (active) | 24.8% [100 µM] | -35.9% [100 µM] (active) | 26.5% [100 µM] | -13.2% [100 µM] (active) | 33.8% [100 µM] | 20% [100 µM] | 12.2% [100 µM] | 32.5% [100 µM] | 9.24% [100 µM] (active) | 10.7% [100 µM] | 61.9% [100 µM] | 5.5% [100 µM] (active) | 1.99% [100 µM] (active)
Clc1ccccc1/C=N\Nc1ccccn1 | 77.6% | 94.3% | 74.8% | 90.6% | 95.4% | 104% | 89.2% | 85.3% | 93% | 99.2% | 92.8% | 76.2% | 92.2% | 66.8% | 66.7% | 87.7% | 80.2% | 110% | 95.1% | 83.5%
O=C1CC(c2ccccc2)Cc2nc3ccc(Cl)cc3cc21 (stereo not given) | 13.9% | 4.39% (active) | 29.7% | 24.9% | 18.8% | 27.7% | -14.3% (active) | 29.3% | 29.7% | 50.6% | 57.1% | 30.2% | 28.3% | 35% | 71.2% | 30.8% | 29.2% | -17.4% (active) | 10.4% | 11.6%
CC(C)=CCC[C@](C)(O)[C@H]1CC[C@]2(C)[C@@H]1CC[C@@H]1[C@@]3(C)CC/C(=N/O)C(C)(C)[C@@H]3CC[C@]12C | 29.7% [100 µM] | -43.5% [100 µM] (active) | -38.8% [100 µM] (active) | -28.8% [100 µM] (active) | -81.5% [100 µM] (active) | -52.1% [100 µM] (active) | -45.3% [100 µM] (active) | -59.2% [100 µM] (active) | -9.59% [100 µM] (active) | -36.1% [100 µM] (active) | -23.2% [100 µM] (active) | 2.6% [100 µM] (active) | -42.4% [100 µM] (active) | -17.7% [100 µM] (active) | -39.1% [100 µM] (active) | -72% [100 µM] (active) | -58.4% [100 µM] (active) | -15.7% [100 µM] (active) | 23.1% [100 µM] | 2.24% [100 µM] (active)
CC[C@@](C)(NC(=O)[C@H](C)NC(=O)CCNC(=O)C(C)(C)NC(=O)[C@H](C)NC(=O)[C@@H]1CCCN1C(=O)[C@@](C)(CC)NC(=O)[C@H](Cc1ccccc1)NC(=O)C1CCCN1C(=O)C(C)(C)NC(=O)C1CCCN1C(=O)C(C)(C)NC(C)=O)C(=O)NCCC(=O)N[C@@H](CC(C)C)C(=O)NC(C)(C)C(=O)NCCC(=O)N[C@@H](CC(C)C)C(=O)NC(C)(C)C(=O)NC(C)(C)C(=O)N[C@@H](CC(C)C)C(=O)NCCC(=O)NCO (stereo not given in full) | -99.4% (active) | -70.8% (active) | -96.4% (active) | -87.2% (active) | -99.1% (active) | -94.6% (active) | -100% (active) | -75.3% (active) | -100% (active) | -84.1% (active) | -89% (active) | -100% (active) | -76.7% (active) | -90.7% (active) | -98.9% (active) | -90.1% (active) | -98.2% (active) | -97.4% (active) | -61.1% (active) | -61.1% (active)
COc1ccc(/C=C(/C(=O)c2ccc(Cl)cc2)C(=O)C(F)(F)F)cc1 | 99% | 82.1% | 112% | 93.5% | 94.1% | 102% | 102% | 96.4% | 95.6% | 106% | 86.4% | 92.5% | 98% | 78.6% | 75.3% | 110% | 94.3% | 82.4% | 89.7% | 85.8%
COc1ccc2nc3c(cc2c1)C(=O)CC(C(F)(F)F)C3 (stereo not given) | 37.8% | 10.9% | 7.87% (active) | 50.3% | 84.7% | 33% | 31.4% | 39.8% | 43.8% | 61.1% | 83.9% | 55.9% | 42.1% | 46.6% | 69.2% | 49.2% | 37.1% | -7.7% (active) | 9.88% (active) | 15.3%
Cc1nn(-c2ccccc2)c(N2CCOCC2)c1-c1nc2ccc([N+](=O)[O-])cc2[nH]1 | 91.5% | 113% | 95.7% | 103% | 102% | 112% | 95.7% | 83.4% | 92.1% | 102% | 110% | 106% | 95.2% | 81.4% | 100% | 105% | 80% | 76.3% | 92.6% | 85.7%
O=C(COc1cccc(/C=C2\Oc3ccccc3C2=O)c1)c1ccc([N+](=O)[O-])cc1 | 94.2% | 108% | 81.7% | 91.3% | 93.6% | 86.6% | 99% | 72.2% | 88.6% | 135% | 92.1% | 95% | 92.6% | 81.2% | 119% | 101% | 108% | 100% | 63.1% | 72%
CCN(CC)CCCOc1ccc2c(c1)O/C(=C\c1cccc(OC)c1)C2=O | 53.5% | 50.2% | 71.8% | 92.6% | 76.7% | 94.6% | 91.2% | 95.6% | 70.7% | 101% | 118% | 97.4% | 87.1% | 73.8% | 98.7% | 99.8% | 87.4% | 72.6% | 102% | 97.7%
